{"source": "PubChem BioAssay (NCI)", "note": "About 83,000 compounds went through this panel and 20% of them were active in at least one assay; those are over-represented in the sample as a whole.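 Plates (96-well) were seeded with cells, treated with compound at one concentration, and incubated for 48 hours before percent growth was determined.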 Values without a mark were called inactive. Activity calls are given as the source filed them.", "data": [{"system": "NCI-H226 lung", "assay": "NCI-60 one-dose screen, 48 h (100 = growth as untreated, 0 = no growth, -100 = all killed)", "settings": "10 µM unless noted", "experimental": "Growth inhibition of the NCI-H226 human Non-Small Cell Lung tumor cell line is measured as a screen for anti-cancer activity. Cells are grown in 96 well plates and exposed to the test compound for 48 hours. Compounds are tested at a single concentration, which is 10^-5 M for most compounds. The reported endpoint is percent growth (GI% or GIPRCNT), where numbers from 0 - 100% represent growth inhibition, and numbers from -100% - 0 represent cell death. For example, a value of 40 represents 60% growth inhibition. A value of 0 means no net growth occurred over the course of the experiment. A value of -40 indicates 40% of cells at the beginning of the experiment died by the end of the experiment. A value of -100 means all cells are dead at the end of the experiment.\nNCI-60 Human Tumor Cell Lines Screen was performed using the standard one-dose NCI protocol, which is described in more detail at https://dtp.cancer.gov/discovery_development/nci-60/default.htm.\nCompounds with GIPRCNT values below 10 were considered active. Activity score was based on GIPRCNT using the following formula: […]\nScore is 0 for GIPRCNT values of 100 or above, 50 for GIPRCNT values of 0, and 100 for GIPRCNT values of -100.", "values": [{"compound": "Cc1nn(-c2ccccc2)c2ncnc(N/N=C/c3ccccc3)c12", "growth": "78.3%"}, {"compound": "NS(=O)(=O)c1ccc(-n2cc(-c3cccc(NC(=O)c4ccc(N5CCOCC5)c(C(F)(F)F)c4)c3)nn2)cc1", "growth": "15.5%"}, {"compound": "NC(N)=Nc1ccc(Nc2cccc(Nc3ccc(Cl)c(C(F)(F)F)c3)c2)cn1", "growth": "24.4%"}, {"compound": "C=C(C=O)[C@@H]1CC[C@]2(CO)CC[C@]3(C)[C@H](CC[C@@H]4[C@@]5(C)CCCNC(C)(C)[C@@H]5CC[C@]43C)[C@@H]12", "growth": "76.5%"}, {"compound": "CCCCCc1ccc(S(=O)(=O)Nc2cccc(-c3csc(NCCN4CCN(C)CC4)n3)c2)cc1", "growth": "96.7%"}, {"compound": "N#Cc1ccccc1Cn1c2nc(=N)c3ccccc3c-2nc2ccccc21", "growth": "61.3%"}, {"compound": "Nc1ncc(-c2ccc3ncnc(N4CCc5cc(F)c(Cl)cc54)c3c2)cn1", "growth": "20.7%"}, {"compound": "O=C1CCC(N2C(=O)c3ccc(NS(=O)(=O)c4ccccc4OC(F)(F)F)cc3C2=O)C(=O)N1", "note": "(stereo not given)", "growth": "44.7%"}, {"compound": "CCCCCc1ccc(S(=O)(=O)Nc2cccc(-c3csc(NC(=O)CNCCN(C)C)n3)c2)cc1", "growth": "87.5%"}, {"compound": "COc1cccc(/C=C(/C)c2ccc3cccc(OC)c3[o+]2)c1O", "growth": "103%"}, {"compound": "COc1cc(-c2nn(C(C)(C)C)cc2-c2ccnc(NCCCNS(=O)(=O)c3ccc(Cl)cc3)n2)ccc1Cl", "growth": "53.8%"}, {"compound": "CCN(CC)c1ccc2c(c1)Oc1nc(N)c(C#N)c(N)c1C2Sc1ccc(F)cc1", "note": "(stereo not given)", "growth": "-84.8% (active)"}, {"compound": "CN1CCN(Cc2ccc(NC(=O)c3cncc(C#Cc4cnc5ccc(OCC(C)(C)O)nn45)c3)cc2C(F)(F)F)CC1", "growth": "-64.1% (active)"}, {"compound": "C=CC(=O)N1CC=C(c2cc3c(N[C@H](C)c4ccccc4)ncnc3[nH]2)CC1", "growth": "58.7%"}, {"compound": "CCc1cccc2c3c(sc12)C(c1ccc(Cl)cc1)C(C#N)=C(/N=C/c1ccc(Cl)cc1)O3", "note": "(stereo not given)", "growth": "53.3%"}, {"compound": "CC(C)(C)c1ccc(C(=O)Nc2sc3c(c2C(N)=O)CC/C(=N\\O)C3)cc1", "growth": "17.5%"}, {"compound": "O=S(=O)(NC1c2ccccc2C[C@H]1O)c1ccc(Cl)cc1Cl", "note": "(stereo not given in full)", "growth": "93.6%"}, {"compound": "COc1ccc(S(=O)(=O)NCCCNc2nccc(-c3cn(C(C)(C)C)nc3-c3ccc(Cl)c(OC)c3)n2)cc1", "growth": "73.6%"}, {"compound": "CC(C)(C)CC(C)(C)n1nnnc1C(Nc1nccs1)c1cc2cccc3ccc4cccc1c4c32", "note": "(stereo not given)", "growth": "3.26% (active)"}, {"compound": "CCNC(=O)N1CCc2cc(OC)c(OCCc3ccc(OC)cc3)cc2C1c1ccc(Cl)cc1C", "note": "(stereo not given)", "growth": "32.4%"}, {"compound": "c1ccc(C(c2nc3ncncc3[nH]2)N2CSc3nc4ncncc4n3C2)cc1", "note": "(stereo not given)", "growth": "56.2%"}, {"compound": "O=C(CCC(=O)N1CCOCC1)OCCCCCCSc1ccc([N+](=O)[O-])c2nonc12", "growth": "-20.7% (active)"}, {"compound": "C=C1CC[C@@H]2[C@]3(C)COC(c4ccccc4)O[C@@H]3CC[C@@]2(C)[C@@H]1C/C=C1/C(=O)OC[C@H]1O", "note": "(stereo not given in full)", "growth": "96.1%"}, {"compound": "O=C(NCCn1ccnc1)c1ccc(-c2nc3ccc4[nH]ncc4c3c3c2CCCC3)cc1", "growth": "69.7%"}, {"compound": "COC(=O)c1[nH]nc2c1C1(C(=O)N(C)c3ccccc31)C(C#N)=C(N)O2", "note": "(stereo not given)", "growth": "99.2%"}, {"compound": "COc1ccc(-n2c(SCc3n[nH]c(=S)o3)nc3ccc(Cl)cc3c2=O)cc1", "growth": "77.6%"}, {"compound": "C#CC(=O)N(c1ccc(OC)cc1OC)C(C(=O)NCC(=O)OCC)c1cccs1", "note": "(stereo not given)", "growth": "93.3%"}, {"compound": "CN1c2ccccc2Sc2cc(C=C(C#N)C#N)ccc21", "growth": "-31.4% (active)"}, {"compound": "Oc1ccc(CSc2nnc(-c3ccc(Cl)cc3)n2-c2ccccc2)c2cccnc12", "growth": "50.9%"}, {"compound": "COc1ccc(COc2ccc(/C=C3\\C(=O)Nc4ccccc43)cc2OC)cc1", "growth": "103%"}, {"compound": "CCCn1cnc2c(c1=N)C(c1ccc(F)cc1)c1sc3c(C)cccc3c1O2", "note": "(stereo not given)", "growth": "8.74% (active)"}, {"compound": "COc1ccc(/C=C(\\C#N)C(=O)N2c3ccccc3Sc3ccc(SC)cc32)cc1F", "growth": "88.8%"}, {"compound": "CCCCNNC(=O)c1ccc(-c2cccc(F)c2F)cc1", "growth": "39.5%"}, {"compound": "Cc1ccc2c(c1)C13C(=C2Br)CCCN1C(=O)c1ccccc13", "note": "(stereo not given)", "growth": "92.3%"}, {"compound": "COC(=O)/C=C/c1c(C2(C)NC(=O)c3ccccc3N2)c(=O)oc2ccc(Cl)cc12", "note": "(stereo not given)", "growth": "88.1%"}, {"compound": "COc1ccc(N2C(=O)c3cc(Cl)ccc3NC2SCc2ccccc2)cc1", "note": "(stereo not given)", "growth": "96.2%"}, {"compound": "O=C(Cn1c(-c2ccccc2)nc2cc(Cl)c(Cl)cc21)N=Nc1c(O)[nH]c2ccc(Cl)cc12", "growth": "37.3%"}, {"compound": "NS(=O)(=O)c1ccc(-n2cc(CN3CCNCC3)nn2)cc1", "growth": "101%"}, {"compound": "CC(=O)Nc1cccc(Nc2nc(N[C@@H](C)c3ccccc3)c3ccccc3n2)c1", "growth": "6.42% (active)"}, {"compound": "CCCn1cnc2c(c1=N)C(c1ccc(Cl)cc1)c1sc3c(C)cccc3c1O2", "note": "(stereo not given)", "growth": "62%"}]}]}
